The structures appear in SMILES notation.

The experiment concerns HepG2. The experiment in a line: GSK_TCMDC: Percent inhibition of human HepG2 cell line. Test compounds present at 10uM. It counts as functional.
Compound `Cc1occc1C(=O)Nc1nc(-c2ccccn2)nc2ccsc12` returned an Inhibition of 68%.

`COc1cc(C)nc2ccc(NC(=O)c3cc(C(F)(F)F)cc(C(F)(F)F)c3)cc12.Cl` had an Inhibition of 16%.

`CC(C)[C@H](NC(=O)NC1CCC(CCN2C3CCC2CC(OC(=O)C(CO)c2ccccc2)C3)CC1)C(O)(c1ccccc1)c1ccccc1` (stereo not given in full) returned an Inhibition of 17%.

Compound `Cc1onc(-c2c(F)cccc2Cl)c1C(=O)Nc1ccccc1I` displayed an Inhibition of 0%.

Regarding `CCc1ccc(NC(=O)c2cccc(CN3CCCN(CC4CCCCC4)CC3)c2)cc1.O=C(O)C(F)(F)F`, the Inhibition was found to be 62%.

`COCCOc1cc(C)c(C2CCN(CCCCNC(=O)c3ccc(NC(=O)c4ccc(Cl)cc4)cc3)CC2)cc1C` returned an Inhibition of 15%.

As to `Cc1cccc2nc(-c3cccc(-c4cccc(NC(=O)NCc5cccc(F)c5)c4)c3)[nH]c12`, the Inhibition turned out to be 11%.

Regarding `Cc1cccc(-c2nn(-c3ccccc3)cc2C(=O)Nc2nnc(C)o2)c1`, the Inhibition was 38%.

Turning to `CCN1CCCC1CN(Cc1ccc(-c2ccc(C(F)(F)F)cc2)cc1)C(=O)Cn1c(CCc2cccc(F)c2F)nc(=O)c2ccccc21.O=C(O)C(O)C(O)C(=O)O` (stereo not given), the Inhibition is given as 40%.

Turning to `COc1ccc(CC(=O)NC(CCN2CCC3(CCc4ccccc43)CC2)c2ccc(Cl)c(Cl)c2)cc1` (stereo not given), the Inhibition was found to be 28%.

As to `CN1CCN(c2ccc3nccc(CCN4CCC(NCc5ccc6c(n5)NC(=O)CO6)CC4)c3n2)CC1.Cl`, the Inhibition is 9%.

On to `CC(C)C[C@H](NC(=O)c1ccc(OCCN2CCOCC2)cc1)C(=O)N[C@H](/C=N/N(C)C(=O)c1ccccc1)CCc1ccccc1`, for which the Inhibition is recorded as 8%.

`COc1ccc(-c2nc(-c3ccc([N+](=O)[O-])cc3)no2)cc1OC` registered an Inhibition of 14%.

With `N=C(NCc1ccccc1)Nc1nc(-c2ccc(OCCCn3ccnc3)cc2)cs1`, the Inhibition came out at 10%.

Regarding `Nc1ccc(-c2nc3cc(C4=N[C@H]5CCCC[C@H]5N4)ccc3o2)cc1[N+](=O)[O-]`, the Inhibition was 16%.

Take `O=C(Nc1cccc(-c2ccc(-c3nc4ccccc4[nH]3)cc2)c1)c1cnn2cccnc12`: the Inhibition worked out at 9%.

For the compound `Cc1cc(O)c(CN(C)Cc2ccc3c(c2)OCCO3)cc1C(C)C`, the Inhibition was 10%.

Regarding `N#Cc1cccc(CN2CCCN(Cc3ccc(C(=O)Nc4ccc(Cl)cc4)cc3)CC2)c1.O=C(O)C(F)(F)F`, the Inhibition is on record as 48%.

The compound `COc1ccccc1C1CCN(C2CCC(NC(=O)/C=C/c3ccc(C(F)(F)F)cc3)CC2)CC1` (stereo not given) yielded an Inhibition of 57%.

Turning to `CCCOc1ccccc1-c1nc2[nH]c3c(c2c(=O)[nH]1)CCN(C)C3`, the Inhibition was found to be 8%.

As for `Cc1noc(C)c1-c1ccc2c(Nc3ccccc3C(C)(C)C)c(C(=O)NCc3cccc4ccccc34)cnc2c1.Cl`, the Inhibition turned out to be 4%.

On to `O=C(Nc1cccc(CN2CCCN(Cc3cccc(O)c3)CC2)c1)c1ccc(-c2ccccc2)cc1.O=C(O)C(F)(F)F`, for which the Inhibition is listed as 28%.

`CN1CCN(CCCN(Cc2cccc(-c3ccc(CNCc4ccc5c(c4)OCO5)cc3)c2)C(=O)Nc2ccccc2)CC1.O=C(O)C(F)(F)F`: the Inhibition was 39%.

For `O=C(Nc1ccnc(N2CC3CC2CN3Cc2cccc(O)c2)c1)c1ccc(F)cc1.O=C(O)C(F)(F)F` (stereo not given), the Inhibition was 2%.

`Cc1cc(=NN=Cc2ccccc2F)c2cccc(C)c2[nH]1` returned an Inhibition of 7%.

As to `O=C(Nc1cccc(-c2cccc(-c3ccc(F)cc3)n2)c1)c1ccc([N+](=O)[O-])o1`, the Inhibition was 100%.

As to `COc1cc(-c2nc3c4ccccc4c4ccccc4c3[nH]2)cc(OC)c1OC`, the Inhibition amounted to 4%.

In turn, `Cc1cc(F)ccc1[C@H]1C[C@H](N2CCOCC2)CCN1C(=O)N(C)[C@@H](C)c1cc(C(F)(F)F)cc(C(F)(F)F)c1.Cl` registered an Inhibition of 4%.

`Nc1c(Cl)cc(C(O)CNCCCCCCOCCC=C2CCOCC2)cc1Cl` (stereo not given) registered an Inhibition of 7%.

In turn, `CCCCNCc1ccc(-c2nc(CN(Cc3ccc(Cl)c(Cl)c3)C(=O)CN(C)C)cs2)cc1.O=C(O)C(F)(F)F` had an Inhibition of 36%.

`CCN1CCN(c2ccc(NC(=O)c3cc4c(C)nn(-c5ccccc5)c4s3)cc2C)CC1` gave an Inhibition of 32%.

Turning to `FC(F)(F)c1cccc(C=NNc2nc3ccccc3[nH]2)c1`, the Inhibition is on record as 1%.

Compound `O=S(=O)(Nc1cccc(CCN2CCC(N3CCCCC3)CC2)c1)c1ccc(-c2ccccc2)cc1` yielded an Inhibition of 76%.

`Cc1cccc(C(=O)NC(NC(=S)Nc2cc(Cl)ccc2Cl)C(Cl)(Cl)Cl)c1` (stereo not given) yielded an Inhibition of 0%.

Compound `O=C(/C=C/c1ccc(Cl)c(Cl)c1)NCCCCCN1CCCC(C(=O)Nc2ccc(F)c(Cl)c2)C1` (stereo not given) showed an Inhibition of 28%.

On to `CN1CCCCC1CCc1cc(C(=O)Nc2ccc(-c3ccc(O)cc3)cc2)ccc1O` (stereo not given), for which the Inhibition came to 6%.

Turning to `CC(C)COc1ccc(Cl)cc1Cc1nc(-c2nc3ccc(CN4CCCC4)cc3[nH]2)co1.Cl`, the Inhibition was 50%.

The compound `CCN(CCCN1CCCCC1)c1nccc(Nc2ccc(Cl)cc2)n1` gave an Inhibition of 19%.

Consider `Cc1cccc2nc(-c3ccc(-c4ccc(CN5CCCC(O)C5)cc4)cc3)[nH]c12.O=C(O)C(F)(F)F` (stereo not given), for which the Inhibition is 41%.

Take `CCCCCCN1CCC(NCc2ccc(OCCN3CCCC3)cc2)CC1.O=C(O)C(F)(F)F`: the Inhibition worked out at 23%.

The Inhibition is the relative decrease from the control value, in per cent.

The values are drawn from ChEMBL document CHEMBL1157539, “Thousands of chemical starting points for antimalarial lead identification” (Nature, 2010).
